Key:
Test in all cases: PBM binding z-score (relative to random genomic background probes); higher = stronger binding; sequences stand for … in GC…GCGATTGACAGCGTAGAATGAAGG
[1] = test system: FXR:RXRa (NR concentration 270 nM, RXRa partner concentration 90 nM)
Procedure, shortened: (§1)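 Binding buffer was PBS pH 7.4 with 2% milk, 0.02% Triton X-100, 1 mM DTT, 0.2 mg/mL BSA and 0.4 mg/ml salmon testes DNA. In it, ligand-free nuclear receptor dimers were incubated 1 h on custom Agilent 4×180K protein-binding microarrays carrying double-stranded probes. Antibodies against each partner (one per run) detected binding, and z-scores were calculated against random background probes after regression normalization of scanned fluorescence.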

[2] = test system: LXRa:RXRa (NR concentration 270 nM, RXRa partner concentration 90 nM)
Procedure, shortened: as §1

[3] = test system: LXRa homodimer (NR concentration 270 nM)
Procedure, shortened: as §1

[4] = test system: LXRb:RXRa (NR concentration 270 nM, RXRa partner concentration 90 nM)
Procedure, shortened: as §1

[5] = test system: LXRb homodimer (NR concentration 270 nM)
Procedure, shortened: as §1

[6] = test system: PPARa:RXRa (NR concentration 270 nM, RXRa partner concentration 90 nM)
Procedure, shortened: as §1

[7] = test system: PPARg:RXRa (NR concentration 180 nM, RXRa partner concentration 90 nM)
Procedure, shortened: as §1

[8] = test system: PPARg:RXRa 270nM:90nM, anti-RXR (NR concentration 270 nM, RXRa partner concentration 90 nM)
Procedure, shortened: as §1

[9] = test system: PPARg:RXRa 30nM:10nM, anti-RXR (NR concentration 30 nM, RXRa partner concentration 10 nM)
Procedure, shortened: as §1

[10] = test system: PPARg:RXRa 90nM:30nM, anti-RXR (NR concentration 90 nM, RXRa partner concentration 30 nM)
Procedure, shortened: as §1

[11] = test system: PPARg:RXRa DBDmut IVT, anti-RXR (DBD mutation: RXRa K156A/R161A, NR concentration 270 nM, RXRa partner concentration 90 nM)
Procedure, shortened: as §1

[12] = test system: PPARg:RXRa IVT, anti-PPARg (NR concentration 270 nM, RXRa partner concentration 90 nM)
Procedure, shortened: as §1

[13] = test system: PPARg DBDmut:RXRa IVT, anti-PPARg (DBD mutation: PPARg1 K132A/R137A, NR concentration 270 nM, RXRa partner concentration 90 nM)
Procedure, shortened: as §1

[14] = test system: PPARg DBDmut IVT, anti-PPARg (DBD mutation: PPARg1 K132A/R137A, NR concentration 270 nM)
Procedure, shortened: as §1

[15] = test system: PPARg homodimer (NR concentration 180 nM)
Procedure, shortened: as §1

[16] = test system: PXR:RXRa (NR concentration 270 nM, RXRa partner concentration 90 nM)
Procedure, shortened: as §1

[17] = test system: PXR homodimer (NR concentration 270 nM)
Procedure, shortened: as §1

[18] = test system: RARa:RXR (NR concentration 270 nM, RXRa partner concentration 90 nM)
Procedure, shortened: as §1

[19] = test system: RARa homodimer (NR concentration 270 nM)
Procedure, shortened: as §1

[20] = test system: RARb:RXRa (NR concentration 270 nM, RXRa partner concentration 90 nM)
Procedure, shortened: as §1

Sequence | PBM binding z-score [1] | PBM binding z-score [2] | PBM binding z-score [3] | PBM binding z-score [4] | PBM binding z-score [5] | PBM binding z-score [6] | PBM binding z-score [7] | PBM binding z-score [8] | PBM binding z-score [9] | PBM binding z-score [10] | PBM binding z-score [11] | PBM binding z-score [12] | PBM binding z-score [13] | PBM binding z-score [14] | PBM binding z-score [15] | PBM binding z-score [16] | PBM binding z-score [17] | PBM binding z-score [18] | PBM binding z-score [19] | PBM binding z-score [20]
TTACCAAGGTGCGCTGAGGTCGTTGATCCAACTC | 0.911 | 0.599 | 0.0298 | 0.588 | -0.404 | 0.971 | -0.397 | -0.0544 | -0.287 | 0.0957 | -0.264 | 0.111 | -0.817 | -0.343 | -0.175 | 2.58 | 1.74 | 1.4 | -0.803 | 0.681
TAGCCTAGGTCATTGGGCCAGTATGGTACGCATC | 4.05 | 3.25 | 0.37 | 2.07 | 0.231 | 3.63 | 3.54 | 3.7 | 0.478 | 2.47 | 2.56 | 3.68 | 0.116 | 0.266 | 1.26 | 1.38 | -0.75 | 2.07 | -0.00791 | 3.44
ATCTCTTGGTAACCAAGTTCAGTGAATGCCGAAC | 0.478 | 1.31 | 0.59 | 1.22 | 0.681 | 0.472 | 0.0645 | 0.369 | -0.134 | 0.145 | -0.417 | 0.552 | 0.44 | 0.768 | 0.28 | 1.92 | 2.1 | 0.475 | -0.473 | 0.956
ATCGAGAGGTCGTGAGGTGAGTATACAGAAAGGC | 3.73 | 2.94 | 0.117 | 2.25 | 0.0713 | 4.03 | 2.75 | 2.74 | 0.76 | 1.91 | 0.135 | 2.04 | 1.16 | 0.618 | 1.02 | 2.66 | 0.102 | 3.54 | 0.567 | 3.05
CCTACTGGGCCAAACGTCATTGATTCCAATGCTC | -0.411 | -0.228 | -0.236 | -0.0474 | -0.218 | 2.31 | 4.96 | 6.47 | 5.56 | 6.79 | 6.22 | 3.97 | -0.542 | -0.413 | 0.259 | -0.508 | -0.633 | 0.0892 | -0.153 | 0.179
AGACAAAGTTCACTAGGTAACGTAAGATTCAGCT | 5.15 | 4.98 | 2.65 | 3.12 | 1.08 | 4.76 | 6 | 5.55 | 2.55 | 4.7 | 2.37 | 4.14 | 1.01 | 0.842 | 1.94 | 3.7 | 2 | 2.91 | 0.576 | 4.83
CTCGAAAGGTCTTGCTCAGGTGAGTATACCAAAC | 0.669 | 0.369 | -0.371 | 0.506 | -0.158 | 0.978 | -0.115 | 0.563 | -0.064 | 0.608 | 0.411 | 0.795 | 0.193 | -0.313 | 0.433 | 0.314 | -0.568 | 0.971 | -0.363 | 1.75
AGTCAAAGTTCATCTAGGAAACGTAAGATATGCT | 6.71 | 5.87 | 4.88 | 3.9 | 2.09 | 4.85 | 6.43 | 6.21 | 3.53 | 5.16 | 0.0279 | 2.61 | 1.09 | 0.7 | 2.32 | 4.53 | 3.68 | 3.18 | 1.09 | 5.02
CGAACTAGATCAGAACAGGACAGTGAAGGATGAT | -0.267 | -0.369 | -0.16 | -0.794 | -0.0768 | -0.51 | 0.886 | -0.506 | 0.112 | -0.125 | 0.901 | 0.144 | 0.0731 | 0.309 | 0.437 | -0.412 | 0.0691 | -0.383 | 0.626 | -0.179
TGAATGAGGTTAAAGATCAGGGAGCGTGGCGTCG | 2.85 | 2.34 | -0.379 | 1.14 | 0.0684 | 4.39 | 5.63 | 5.88 | 5.47 | 6.49 | 2.38 | 3.63 | 0.471 | -0.164 | 0.404 | 1.83 | -0.192 | 2.89 | -0.32 | 1.78
TCGAGTAGGTAAGGGGCATTCAGAATGGCGTCGA | -0.106 | -0.02 | -0.436 | 0.42 | -0.693 | 0.747 | 0.463 | 1.71 | 1.19 | 1.41 | 1.59 | 0.472 | -0.991 | -1.03 | 0.148 | -0.173 | -0.537 | -0.00481 | -0.369 | 0.496
TCTCGGAGGACAAGAAAGGTCAGAGCTCGACATC | 2.65 | 3.41 | 2.12 | 2.65 | -0.275 | 3.37 | 0.803 | 2.26 | 2.52 | 2.37 | 1.37 | 0.954 | -0.439 | -0.79 | 2.62 | 3.55 | 0.191 | 4.02 | 0.689 | 4
CATACAGGGTCAACTAGGCCAGAGTAGGGACGGC | 6.88 | 4.92 | 0.472 | 4.1 | 0.96 | 5.82 | 6.43 | 5.91 | 2.49 | 4.66 | 2.92 | 4.23 | 1.17 | 0.243 | 2.2 | 3.61 | 0.451 | 4.7 | 0.953 | 4.66
TCTTGTAGATCAACAGGAGGTTAGGAAAGATCGA | -0.355 | -0.0525 | -0.326 | 0.179 | -0.324 | 0.641 | -0.123 | 1.06 | 2.59 | 1.79 | 1.53 | 0.599 | 0.272 | 0.48 | -0.426 | 0.183 | -0.275 | 0.125 | 0.162 | 0.117
